PubChem BioAssay (NCI)
Compounds without any hit were thinned out: in the full panel of roughly 79,000, 15% have a hit. Active and inactive are the calls of the source. No stated cut-off is given here; in the data, active means growth inhibition above about 70%; inactive means the rest.

Legend:
[1] = NCI Yeast Anticancer Drug Screen. Data for the rad50 strain (AID 155);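 further: 0% = growth of vehicle-only cultures of the same strain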; conditions: S. cerevisiae rad50 strain growth inhibition; at 50.0 µM; hits give high values
In short: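 DNA repair mutant yeast, compound exposure, growth read-out; inhibition is taken relative to vehicle.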

[2] = NCI Yeast Anticancer Drug Screen. Data for the mec2-1 strain (AID 157); conditions: S. cerevisiae mec2-1 strain, at 50.0 µM, hits give high values
In short: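 Vehicle-treated cultures served as reference for growth inhibition of compound-exposed mec2-1 yeast.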

[3] = NCI Yeast Anticancer Drug Screen. Data for the sgs1 mgt1 strain (AID 161);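 further: 0% = growth of cultures given vehicle only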; conditions: S. cerevisiae sgs1 mgt1 strain, at 50.0 µM, hits give high values
In short: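 Read-out: growth inhibition vs vehicle controls. Cells: mutant yeast strain deficient in DNA damage repair.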

[4] = NCI Yeast Anticancer Drug Screen. Data for the cln2 rad14 strain (AID 165);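 further: 0% = growth equal to vehicle treated cultures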; conditions: S. cerevisiae cln2 rad14 strain, at 50.0 µM, hits give high values
In short: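 Each compound was tested on cln2 rad14 yeast. Inhibition of growth was calculated against vehicle-exposed controls.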

[5] = NCI Yeast Anticancer Drug Screen. Data for the bub3 strain (AID 167); conditions: S. cerevisiae bub3 mutant strain, at 50.0 µM, hits give high values
In short: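 In this screen, a yeast mutant lacking normal mitotic checkpoint function is challenged with compound. Relative growth versus vehicle gives the inhibition value.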

[6] = NCI Yeast Anticancer Drug Screen. Data for the mlh1 rad18 strain (AID 175); conditions: S. cerevisiae mlh1 rad18 strain growth inhibition; at 50.0 µM; hits give high values
In short: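 Vehicle-treated cultures served as the reference for growth inhibition in a yeast strain carrying DNA damage repair alterations exposed to each compound.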

Measured: growth inhibition

COC/C(=N/Nc1ccc([N+](=O)[O-])cc1[N+](=O)[O-])C(C)(C)C
inactive: [1] -2.8% | [2] 16.4% | [3] 8.6% | [4] -26.3% | [5] -20.9% | [6] -16.8%

Cc1cccc(NC(=O)CC(=O)N2N=C(N3c4ccccc4Sc4ccccc43)CC2c2ccccc2)c1 (configuration not stated)
inactive: [1] -1.85% | [2] -5.5% | [3] -10.1% | [4] -9.55% | [5] -5.35% | [6] -41.8%

O=C1OC2(C(F)(F)F)Oc3ccccc3CN2C12CCCCC2 (configuration not stated)
inactive: [1] 17.6% | [2] 35% | [3] 11.4% | [4] 25.1% | [5] 42.5% | [6] 13.2%

COC(=O)C1CC=CCCC1=O (configuration not stated)
inactive: [1] -3.8% | [2] -10.8% | [3] 23.7% | [4] 12.2% | [5] 43.7% | [6] 5.65%

O=S(=O)(O)SCC1=NCCCCN1
inactive: [1] -2.95% | [2] -5.7% | [3] -6.35% | [4] -9.4% | [5] -14.4% | [6] 0.05%

CCN(C(=S)Nc1cccc(C(F)(F)F)c1)c1ccccc1
inactive: [1] 38.1% | [2] 22.9% | [3] 49% | [4] 13.9% | [5] 41% | [6] 22.6%

CN(C)P1(=O)N(c2ccc(Cl)cc2)P(=O)(N(C)C)N1c1ccc(Cl)cc1 (configuration not stated)
inactive: [1] -14.2% | [2] -35.6% | [3] -13.1% | [4] 2% | [5] -25% | [6] -13.3%

COC(=O)c1ccccc1NN=Nc1ccccc1Cl
inactive: [1] 3.5% | [2] -17.7% | [3] -0.95% | [4] 8.3% | [5] 6.4% | [6] 11.1%

O=P(O)(O)c1ccc(Oc2ccccc2)cc1
inactive: [1] -8.6% | [2] 1.35% | [3] -4.1% | [4] -22.2% | [5] 5.45% | [6] -2.85%

O=C(O)/C=C/c1ccccc1C(=O)O
inactive: [1] 11.3% | [2] -4.3% | [3] 4.05% | [4] -13.2% | [5] -11.4% | [6] 6.05%

COC(=O)C(C(C[N+](=O)[O-])c1ccco1)=P(c1ccccc1)(c1ccccc1)c1ccccc1 (configuration not stated)
inactive: [2] 5.25% | [3] 45.6% | [4] 8.15% | [5] 0.95% | [6] 25.1%
active: [1] 89.5%

O=[N+]([O-])c1cnc(N(CCO)CCO)s1
inactive: [1] 30.4% | [2] -25.4% | [3] 0.1% | [4] 37.8% | [5] -11.5% | [6] 16.4%

CCSC1(SCC)C2(CCCCC2)C(=O)C12CCCCC2
active: [6] 78.1%
inactive: [1] -5.55% | [2] 17.1% | [3] 9.1% | [4] -12.1% | [5] 13.1%

O=C1CC(C(=O)O)CC(=O)CC(C(=O)O)C1 (configuration not stated)
inactive: [1] -0.7% | [2] -13.2% | [3] -10.6% | [4] -33.4% | [5] 14.9% | [6] 18.9%

COc1cc(OC)c(N=Nc2c(C)nc(N)nc2-c2ccccc2)cc1Cl
inactive: [1] 44.6% | [2] 5.45% | [3] 19.2% | [4] 20.3% | [5] 4.6% | [6] 23.9%

CC(C)(C)C(=O)Oc1ccc(/C=C/C(=O)c2ccc(OC(=O)C(C)(C)C)cc2)cc1
inactive: [1] -5.45% | [2] -20.9% | [3] -28% | [4] -20.9% | [5] -22.9% | [6] -24.4%

COc1ccc(NC=O)c(C(O)CCNC(C)=O)c1 (configuration not stated)
inactive: [1] -15.4% | [2] -10.1% | [3] -19.6% | [4] 0.45% | [5] -39.1% | [6] -34.5%

COc1ccccc1NC(=O)C(Cc1ccccc1)NC(C)=O (configuration not stated)
inactive: [1] 25.2% | [2] 3.7% | [3] -1.85% | [4] -51.5% | [5] 8.2% | [6] 2.65%

CC1=C(C(=O)CC(=O)Nc2ccc(Cl)c(Cl)c2)Sc2ccccc2N1
inactive: [1] 8.1% | [2] 21.9% | [3] -4.3% | [4] 13.7% | [5] 0.25% | [6] 20.9%

COc1cc(C=NCc2ccccc2)cc(OC)c1O
inactive: [1] -1.05% | [2] 19.2% | [3] 4.7% | [4] -14.6% | [5] 19.8% | [6] 8.9%

CCCc1c(C)[nH]c2ccccc12
inactive: [1] 15.1% | [2] -33.3% | [3] 5.7% | [4] 24.8% | [5] -16.9% | [6] 9%

CC(=O)Nc1ccc2c(c1)Cc1ccc(S(C)(=O)=O)cc1-2
inactive: [1] 23.9% | [2] -7.15% | [3] 10.9% | [4] 6.9% | [5] 0.65% | [6] 44.1%

O=c1oc2c(c(N(c3ccccc3)c3ccccc3)c1Cl)CCc1nc(-c3ccccc3)sc1-2
inactive: [1] 3% | [2] -1.25% | [3] -7.6% | [4] 10.8% | [5] -1.55% | [6] -14.9%

Cc1[nH]c(=O)[nH]c(=O)c1N
inactive: [1] 4.8% | [2] -10.4% | [3] -28.9% | [4] -19.4% | [5] -2.9% | [6] 2%

c1ccc(-c2n[nH]c(-c3[nH]nc(-c4ccccc4)c3-c3ccccc3)c2-c2ccccc2)cc1
inactive: [1] -12.2% | [2] 15.3% | [3] -12% | [4] 5.15% | [5] 7.35% | [6] 8.2%

Cc1cc2ccccc2n1CC(=O)N1CCCC1
inactive: [1] -14.8% | [2] -28.6% | [3] -23.6% | [4] 0.8% | [5] 15.9% | [6] -11.8%

Cc1ccc(N=Nc2c(O)c(S(=O)(=O)O)cc3cc(S(=O)(=O)O)ccc23)c(C)c1
inactive: [1] 8.55% | [2] -19.6% | [3] -13.8% | [4] 6.3% | [5] -14% | [6] 2.55%

C=CCC(O)c1ccc(OC)c(OC)c1 (configuration not stated)
inactive: [1] 2.55% | [2] -3.3% | [3] -6.3% | [4] -19.1% | [5] 3.4% | [6] 0.55%

C/C(=N\NC(=S)N1CC2CCC(CC2)C1)c1cccc(C)n1
inactive: [1] 22.1% | [2] -1.45% | [3] 18.8% | [4] 8.85% | [5] 18.4% | [6] 13.8%

Cc1csc2nc(-c3cccs3)nn12
inactive: [1] 0.75% | [2] -15.4% | [3] 7.4% | [4] -1.55% | [5] -7.15% | [6] -9.1%

O=S(=O)(O)C(O)C(c1ccccc1)c1ccccc1 (configuration not stated)
inactive: [1] -16.1% | [2] -15.8% | [3] -15.6% | [4] -15.8% | [5] -7.2% | [6] -31.9%

CCCCOc1ccccc1C(=O)OC
inactive: [1] 23.9% | [2] 5.55% | [3] 21.8% | [4] -0.6% | [5] 9.4% | [6] 18.5%

CN1CCC(c2ccccc2)(c2ccccc2)C(O)C1 (configuration not stated)
inactive: [1] 1.15% | [2] -0.45% | [3] 13.7% | [4] 4.35% | [5] 3.3% | [6] 4.7%

N#CCCN(Cc1ccccc1)C(=S)Nc1cccc(C(F)(F)F)c1
inactive: [2] 53%
active: [1] 75.8% | [3] 85.2% | [4] 81.5% | [5] 70.1% | [6] 78%

O=[N+]([O-])c1ccccc1OC1OC(CO)C(O)C(O)C1O (configuration not stated)
inactive: [1] -2.35% | [2] -5.6% | [3] 14.2% | [4] -33.8% | [5] -14.8% | [6] 7.2%

COc1cc(NCCC(=O)O)c2ncccc2c1
inactive: [1] -25.1% | [2] -19.2% | [3] -41.9% | [4] -18.8% | [5] -24.2% | [6] 0.7%

Cc1nc2ccc(Cl)cc2c2c1CCS2
inactive: [1] -19.1% | [2] -17.3% | [3] -2.8% | [4] -18.1% | [5] -23.1% | [6] -51.4%

Cn1c2ccccc2c(=S)c2cc(NC(=O)CCCCC(=O)Nc3ccc4c(c3)c(=S)c3ccccc3n4C)ccc21
inactive: [1] 32.2% | [2] 22.9% | [3] 22.4% | [4] 23.5% | [5] -4.1% | [6] 23.9%

CCOC(=O)C(C(=O)OCC)C(C)(C)C
inactive: [1] -96.7% | [2] -18.3% | [3] -28.2% | [4] -36.4% | [5] -3.85% | [6] -9.2%

CCCCCCCCCCCCCCCC(=O)OC/C=C/COC(=O)c1ccccc1
inactive: [1] 22.9% | [2] -9.7% | [3] -6.25% | [4] -2.95% | [5] 2.65% | [6] -13%

CC(C)NNC(=O)c1ccc(N)cc1
inactive: [1] 16.1% | [2] 6.05% | [3] 4.55% | [4] 6.55% | [5] 4.8% | [6] 6.35%

CC(=O)OCC1OC=CC(OC(C)=O)C1OC(C)=O (configuration not stated)
inactive: [1] -23.1% | [2] -18.8% | [3] -8.55% | [4] -5.85% | [5] -25.8% | [6] -7.5%
